Measured values: PubChem BioAssay (NCATS)
Inconclusive results are not listed. Active and inactive are the calls of the source. Unless noted, calls come from the whole dose curve; as a rule, active = well fitted curve in the direction sought with a large enough effect; inconclusive = small, poorly fitted or top-dose-only effect, or another doubt; inactive = no such curve, though single readings can be large; an effect the other way counts as inactive or inconclusive.

Columns and labels:
[1] = target: Lysosomal acid glucosylceramidase (Homo sapiens) (UniProt P04062); test: Glucocerebrosidase-p2 (AID 348; in the data active = potency below about 10 µM; note: potency is the fitted concentration of half-maximal effect); conditions: purified GBA, blue fluorogenic substrate, 40 min
Lysosomal acid glucosylceramidase (Homo sapiens), sequence (P04062 whole entry, looked up): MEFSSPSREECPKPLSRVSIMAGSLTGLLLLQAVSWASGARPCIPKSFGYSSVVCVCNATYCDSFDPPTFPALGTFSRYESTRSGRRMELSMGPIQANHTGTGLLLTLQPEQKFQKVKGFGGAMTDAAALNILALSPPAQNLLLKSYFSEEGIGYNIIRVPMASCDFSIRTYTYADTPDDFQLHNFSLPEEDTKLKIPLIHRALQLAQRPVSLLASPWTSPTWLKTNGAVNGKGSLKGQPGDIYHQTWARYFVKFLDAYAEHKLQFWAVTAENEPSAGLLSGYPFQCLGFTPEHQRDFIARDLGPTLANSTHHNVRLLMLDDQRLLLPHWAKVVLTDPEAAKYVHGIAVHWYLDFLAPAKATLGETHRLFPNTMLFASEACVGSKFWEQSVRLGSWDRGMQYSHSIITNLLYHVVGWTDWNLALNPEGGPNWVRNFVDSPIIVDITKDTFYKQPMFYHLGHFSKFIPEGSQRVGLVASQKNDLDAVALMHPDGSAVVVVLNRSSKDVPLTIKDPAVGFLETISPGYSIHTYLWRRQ
Summary of the method: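 Normal human glucocerebrosidase (0.2 nM) with blue fluorogenic substrate (80 uM final) in citrate/phosphate pH 5.9 with 10mM sodium taurocholate, 0.01% tween-20; 40 min RT, NaOH/glycine stop; fluorescence Ex 365/Em 440; AC50 from a titration from 0.6 nM upwards.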

[2] = AP1 Signaling Pathway (AID 357; active = well fitted curve in either direction with a large enough effect, not every such curve was filed as active;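 note: ME-180 reporter cells stimulated with EGF at its EC50 level; % is set by controls: 0 for no effect and ±100 for the full control effect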); conditions: ME-180 AP-1-bla reporter, EGF-induced, beta-lactamase ratio, 5 h; at 7.69 µM (top of the series) unless noted
Summary of the method: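 Modulation of EGF-driven AP-1 transcription was assessed with a beta-lactamase reporter in ME-180 cells. Compound and EC50 EGF were co-incubated 5 hours at 37 °C before 2.5-hour CCF4 loading at room temperature and dual-emission reading.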

[3] = NFAT Signaling Pathway (AID 444; active = well fitted curve in either direction with a large enough effect, not every such curve was filed as active;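 note: carbachol stimulus at about its EC50 of 1 µM final; % is set by controls: 0 for no effect and ±100 for the full control effect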); conditions: Jurkat NFAT-bla M1, carbachol, beta-lactamase ratio, 5 h; at 7.69 µM (top of the series) unless noted
Summary of the method: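 Read-out: CCF4 FRET ratio (460 nm/530 nm) after 1 h RT dye loading, used for %activity and AC50 from titration series. Cells: Jurkat NFAT-β-lactamase/M1 line, treated with compound plus 1 uM carbachol for 5 h, 37 °C.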

[4] = Stat Signaling Pathway (AID 446; active = well fitted curve in either direction with a large enough effect, not every such curve was filed as active;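 note: ME-180 cervical cancer cells given 40 pM IL-6 alongside compound; SIE-controlled beta-lactamase reporter measured as 460/530 nm FRET emission ratio; % is set by controls: 0 for no effect and ±100 for the full control effect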); conditions: ME-180 SIE beta-lactamase reporter, IL-6 stimulated, 5 h; at 7.69 µM (top of the series) unless noted
Summary of the method: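 Compound effects on IL-6-induced STAT reporter activity were measured in ME-180 cells. After overnight culture, cells were co-treated with 40 pM IL-6 for 5 hrs before beta-lactamase substrate loading at room temperature.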

[5] = target: Glucocorticoid receptor (Homo sapiens) (UniProt P04150); test: GR-GFP Redistribution (AID 450;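 active = compounds whose dose series gives a full or clear partial fitted curve of increased nuclear translocation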; note: potency is the fitted concentration of half-maximal effect); conditions: U2OS GR-GFP nuclear translocation, laser cytometry, 2 h
Glucocorticoid receptor (Homo sapiens), sequence (P04150 whole entry, looked up, the tested form may be a part): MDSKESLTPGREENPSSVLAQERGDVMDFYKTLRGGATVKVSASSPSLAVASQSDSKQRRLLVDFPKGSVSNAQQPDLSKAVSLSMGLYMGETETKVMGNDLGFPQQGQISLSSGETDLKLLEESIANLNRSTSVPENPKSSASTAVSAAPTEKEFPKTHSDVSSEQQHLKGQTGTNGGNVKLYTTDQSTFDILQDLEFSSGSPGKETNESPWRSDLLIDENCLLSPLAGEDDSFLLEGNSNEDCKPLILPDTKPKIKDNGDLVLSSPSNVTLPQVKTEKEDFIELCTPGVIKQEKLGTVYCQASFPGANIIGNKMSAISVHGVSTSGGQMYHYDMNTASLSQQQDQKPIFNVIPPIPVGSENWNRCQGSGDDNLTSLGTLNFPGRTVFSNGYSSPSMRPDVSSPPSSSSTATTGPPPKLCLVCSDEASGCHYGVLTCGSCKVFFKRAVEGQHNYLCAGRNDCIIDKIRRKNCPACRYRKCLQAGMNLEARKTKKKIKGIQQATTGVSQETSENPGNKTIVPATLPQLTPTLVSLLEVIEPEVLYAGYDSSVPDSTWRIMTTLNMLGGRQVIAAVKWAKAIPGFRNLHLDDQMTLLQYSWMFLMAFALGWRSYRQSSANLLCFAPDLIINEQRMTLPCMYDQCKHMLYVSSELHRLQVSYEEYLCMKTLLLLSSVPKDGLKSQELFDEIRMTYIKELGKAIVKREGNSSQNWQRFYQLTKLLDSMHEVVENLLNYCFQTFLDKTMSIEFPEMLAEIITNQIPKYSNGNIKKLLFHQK

[6] = target: Glucocorticoid receptor (Homo sapiens) (UniProt P04150); test: GR-EFC Redistribution (AID 451; calls by dose curve; note: potency is the fitted concentration of half-maximal effect); conditions: CHO-K1 GR-EFC translocation, beta-gal luminescence, 2 h
Summary of the method: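 Translocation of GR-ED fusion to nuclear EA restores b-gal, read by luminescence after 1 h room-temperature detection. Engineered CHO-K1 biosensor cells, 1,000/well, exposed 2 h at 37 C to titrations up to 46 uM final.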

[7] = target: Mitogen-activated protein kinase 10 (Mus musculus) (UniProt Q61831); test: JNK3 AlphaScreen Assay (AID 530; active = well fitted curve in either direction with a large enough effect, not every such curve was filed as active;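 note: kinase came from lysate of stimulated human HepG2 cells; signal reports phosphorylation of biotinylated GST-cJun 1-79 at Ser73 with 10 µM ATP; % is set by controls: 0 for no effect and ±100 for the full control effect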)
Summary of the method: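 qHTS titrations with 15 min compound pre-incubation before adding ATP (10 uM final). Read-out: AlphaScreen of Ser73-phosphorylated biotin-GST-cJun using HepG2 lysate JNK3 activated by IL-1β and TNFα.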

[8] = target: 3',5'-cyclic-AMP phosphodiesterase 4B (Homo sapiens) (UniProt Q07343); test: qHTS Assay for Inhibitors of PDE-IV (AID 607; active = well fitted activation curve with a large enough effect in the main read-out, with a control signal flat, not every such curve was filed as active; note: % of control where 0% means no effect)
3',5'-cyclic-AMP phosphodiesterase 4B (Homo sapiens), sequence (Q07343 whole entry, looked up): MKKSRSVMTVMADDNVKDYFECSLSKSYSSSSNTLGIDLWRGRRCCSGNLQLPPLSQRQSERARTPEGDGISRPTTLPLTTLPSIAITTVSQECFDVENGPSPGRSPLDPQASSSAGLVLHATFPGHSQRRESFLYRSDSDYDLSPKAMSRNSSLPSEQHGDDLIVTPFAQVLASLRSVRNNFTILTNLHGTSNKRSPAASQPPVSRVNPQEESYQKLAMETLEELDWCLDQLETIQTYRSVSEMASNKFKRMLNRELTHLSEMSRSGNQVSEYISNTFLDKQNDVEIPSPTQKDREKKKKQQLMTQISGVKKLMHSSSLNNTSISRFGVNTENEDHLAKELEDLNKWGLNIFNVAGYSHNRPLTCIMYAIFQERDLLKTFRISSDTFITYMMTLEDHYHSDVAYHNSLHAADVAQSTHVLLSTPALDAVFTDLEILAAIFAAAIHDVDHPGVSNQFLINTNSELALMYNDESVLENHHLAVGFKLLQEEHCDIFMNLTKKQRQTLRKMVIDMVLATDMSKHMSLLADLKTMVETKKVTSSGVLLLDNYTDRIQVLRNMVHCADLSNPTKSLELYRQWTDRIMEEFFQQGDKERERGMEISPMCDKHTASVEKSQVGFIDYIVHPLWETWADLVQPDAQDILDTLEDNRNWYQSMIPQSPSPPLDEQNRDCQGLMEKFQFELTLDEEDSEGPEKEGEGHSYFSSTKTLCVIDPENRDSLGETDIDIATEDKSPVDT
Summary of the method: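 ACTOne HEK293 cells carry a modified cAMP-gated CNG channel and express endogenous PDE4; plated 1000 cells/well, compounds up to 22.9 uM final. Membrane-potential dye fluorescence (ex 535/em 590) was read; parental cells received 10 uM forskolin + 100 uM RO 20-1724.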

[9] = qHTS Assay for Lipid Storage Modulators (AID 1519; calls by dose curve); conditions: Drosophila S3 cells, BODIPY lipid droplet/cell ratio, laser cytometry, cells loaded with oleic acid; for activity change, negative = inhibition: at 57.5 µM (top of the series)
Summary of the method: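 Cells seeded at 5,000 per well were treated with compounds over a concentration series and loaded with oleic acid (400 uM, as added). Lipid droplet fluorescence (488 nm excitation, 500-530 nm channel) was read by laser-scanning cytometry and normalized to 20 uM Triacsin C.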

[10] = target: Dual specificity protein kinase CLK4 (Homo sapiens) (UniProt Q9HAZ1); test: qHTS Assay for Inhibitors of CDC-like Kinase 4 (Kinase-Glo Assay) (AID 1770); note: % is set by controls: 0 for no effect and ±100 for the full control effect; nearly all actives have a fitted effect of over 65% in size
Dual specificity protein kinase CLK4 (Homo sapiens), sequence (Q9HAZ1 whole entry, looked up): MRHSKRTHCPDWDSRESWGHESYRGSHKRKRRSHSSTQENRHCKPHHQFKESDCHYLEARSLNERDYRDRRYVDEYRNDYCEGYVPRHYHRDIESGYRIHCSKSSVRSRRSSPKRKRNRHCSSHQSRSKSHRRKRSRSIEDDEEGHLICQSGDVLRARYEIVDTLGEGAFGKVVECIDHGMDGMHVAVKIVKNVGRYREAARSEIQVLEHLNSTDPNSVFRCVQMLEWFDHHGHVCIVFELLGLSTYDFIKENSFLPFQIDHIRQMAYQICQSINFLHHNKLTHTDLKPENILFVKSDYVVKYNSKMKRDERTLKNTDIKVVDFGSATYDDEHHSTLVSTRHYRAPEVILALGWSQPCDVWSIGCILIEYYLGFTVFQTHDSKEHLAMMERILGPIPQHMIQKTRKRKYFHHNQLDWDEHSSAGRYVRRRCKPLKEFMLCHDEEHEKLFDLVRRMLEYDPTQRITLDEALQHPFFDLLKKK
Summary of the method: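 Readout: Kinase-Glo luminescence from ATP left after a 4.5 h room-temperature reaction of 25 nM Clk4 with 100 uM RS peptide and 1 uM ATP (final). Buffer: 25 mM Tris pH 7.5, 10 mM MgCl2.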

[11] = target: Dual specificity protein kinase CLK4 (Homo sapiens) (UniProt Q9HAZ1); test: qHTS Assay for Inhibitors of CDC-like Kinase 4 (ADP-Glo Assay) (AID 1771); note: % is set by controls: 0 for no effect and ±100 for the full control effect; nearly all actives have a fitted effect of over 70% in size
Summary of the method: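 ADP production was read by ADP-Glo luminescence after residual ATP depletion, following 1 h room-temperature reaction of 25 nM Clk4, 1 uM ATP and 100 uM RS peptide with MgCl2, EGTA, DTT and Triton X-100.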

[12] = target: Dual specificity protein kinase CLK4 (Homo sapiens) (UniProt Q9HAZ1); test: qHTS Assay for Inhibitors of CDC-like Kinase 4 (ADP-FP Assay) (AID 1795);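 note: recombinant human CLK4 phosphorylating RS repeat peptide at 1 µM ATP; % is set by controls: 0 for no effect and ±100 for the full control effect; nearly all actives have a fitted effect of over 60% in size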
Summary of the method: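 FP readout: Orange Transcreener ADP2 tracer (4 nM) plus ADP antibody, read after 30 min at room temperature. Kinase step: 6.25 nM Clk4, 100 uM RS peptide, 1 uM ATP, pH 7.5, 1 h.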

[13] = target: Ubiquitin carboxyl-terminal hydrolase 1 (Homo sapiens) (UniProt O94782); test: Inhibitors of USP1/UAF1: Pilot qHTS (AID 504865);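 note: rhodamine fluorescence freed from ubiquitin-rhodamine substrate followed over time; top concentration of the series differs between compounds; % is set by controls: 0 for no effect and ±100 for the full control effect; nearly all actives have a fitted effect of over 35% in size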
Ubiquitin carboxyl-terminal hydrolase 1 (Homo sapiens), sequence (O94782 whole entry, looked up): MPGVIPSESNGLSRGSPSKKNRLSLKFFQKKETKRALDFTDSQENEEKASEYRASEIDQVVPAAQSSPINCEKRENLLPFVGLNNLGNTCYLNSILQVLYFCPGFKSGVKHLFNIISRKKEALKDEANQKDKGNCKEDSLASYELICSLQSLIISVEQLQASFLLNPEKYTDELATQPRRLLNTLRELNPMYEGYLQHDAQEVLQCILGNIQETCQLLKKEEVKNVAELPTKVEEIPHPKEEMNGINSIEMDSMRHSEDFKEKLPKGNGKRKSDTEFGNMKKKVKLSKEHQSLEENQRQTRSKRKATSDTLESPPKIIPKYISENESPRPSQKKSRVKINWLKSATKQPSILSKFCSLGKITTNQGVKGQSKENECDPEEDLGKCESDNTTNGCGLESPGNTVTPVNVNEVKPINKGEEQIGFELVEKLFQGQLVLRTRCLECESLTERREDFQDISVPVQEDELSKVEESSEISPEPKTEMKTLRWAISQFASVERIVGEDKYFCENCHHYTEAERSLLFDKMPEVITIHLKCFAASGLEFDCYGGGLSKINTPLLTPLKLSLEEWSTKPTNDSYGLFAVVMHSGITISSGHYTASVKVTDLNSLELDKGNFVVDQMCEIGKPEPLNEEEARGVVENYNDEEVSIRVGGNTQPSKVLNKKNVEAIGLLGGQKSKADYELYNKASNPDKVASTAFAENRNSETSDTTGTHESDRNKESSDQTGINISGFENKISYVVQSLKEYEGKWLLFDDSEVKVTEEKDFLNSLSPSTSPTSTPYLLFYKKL
Summary of the method: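 1nM USP1/UAF1 + cpd, 15 min RT; start w/ Ub-Rho 150nM final; kinetic FL 480/540 nm, 6 reads q60 s. Buffer 50mM HEPES pH 7.8, 0.5mM EDTA, 1mM TCEP, 0.01% Tween-20, 0.1 mg/ml BSA.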

[14] = Counterscreen qHTS for small molecule stabilizers of the endoplasmic reticulum resident proteome: GLuc-NoTag assay (AID 1508627); note: potency is the fitted concentration of half-maximal effect;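 for activity change, negative = inhibition: 0% = thapsigargin alone and -100% = DMSO vehicle control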
Summary of the method: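 Counterscreen line: SH-SY5Y-GLuc-NoTag cells, treated with compound 19 hr before a 4 hr, 100 nM thapsigargin calcium depletion. Secreted Gaussia luciferase in the medium was measured by luminescence after coelenterazine was added (0.07x final), with cells unlysed.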

[15] = Confirmatory qHTS for small molecule stabilizers of the endoplasmic reticulum resident proteome: Secreted ER Calcium Modulated Protein (SERCaMP) assay (AID 1508628); note: nearly all actives have a fitted effect of over 40% in size; note: potency is the fitted concentration of half-maximal effect
Summary of the method: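 Reporter secretion upon ER calcium depletion (100 nM thapsigargin, 4 h, 37C) is measured as medium luminescence with coelenterazine, after 16 h compound pretreatment of SH-SY5Y-GLuc-SERCaMP cells; primary at three concentrations up to 38.3 uM, follow-up at 11 (up to 76.6 uM).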

[16] = target: Cytochrome P450 1A2 (Homo sapiens) (UniProt P05177); test: p450-cyp1a2 (AID 410; calls by dose curve; note: potency is the fitted concentration of half-maximal effect)
Cytochrome P450 1A2 (Homo sapiens), sequence (P05177 whole entry, looked up): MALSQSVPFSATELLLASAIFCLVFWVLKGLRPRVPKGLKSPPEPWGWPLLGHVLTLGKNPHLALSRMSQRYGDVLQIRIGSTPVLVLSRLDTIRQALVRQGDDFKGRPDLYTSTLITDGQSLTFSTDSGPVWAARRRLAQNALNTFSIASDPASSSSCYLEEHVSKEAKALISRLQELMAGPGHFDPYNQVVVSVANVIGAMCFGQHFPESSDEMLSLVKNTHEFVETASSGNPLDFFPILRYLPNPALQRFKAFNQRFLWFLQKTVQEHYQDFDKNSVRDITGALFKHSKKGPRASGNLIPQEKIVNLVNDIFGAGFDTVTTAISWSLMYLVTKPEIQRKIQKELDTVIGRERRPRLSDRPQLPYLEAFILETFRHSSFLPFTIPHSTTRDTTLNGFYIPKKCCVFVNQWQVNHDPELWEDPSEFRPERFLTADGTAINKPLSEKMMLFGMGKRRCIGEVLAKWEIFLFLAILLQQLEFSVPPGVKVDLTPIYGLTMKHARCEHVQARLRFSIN
Summary of the method: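 Luminescent demethylation readout: Luciferin-ME (100uM, equal to Km) turned over by 20nM CYP1A2 for 60 min at room temperature after NADPH regeneration addition, following 10 min compound preincubation. Normalization used 57 uM furafylline as full inhibition.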

[17] = target: Cytochrome P450 3A4 (Homo sapiens) (UniProt P08684); test: qHTS Assay for Activators of Cytochrome P450 3A4 (AID 885); note: nearly all actives have a fitted effect of over 65% in size
Cytochrome P450 3A4 (Homo sapiens), sequence (P08684 whole entry, looked up): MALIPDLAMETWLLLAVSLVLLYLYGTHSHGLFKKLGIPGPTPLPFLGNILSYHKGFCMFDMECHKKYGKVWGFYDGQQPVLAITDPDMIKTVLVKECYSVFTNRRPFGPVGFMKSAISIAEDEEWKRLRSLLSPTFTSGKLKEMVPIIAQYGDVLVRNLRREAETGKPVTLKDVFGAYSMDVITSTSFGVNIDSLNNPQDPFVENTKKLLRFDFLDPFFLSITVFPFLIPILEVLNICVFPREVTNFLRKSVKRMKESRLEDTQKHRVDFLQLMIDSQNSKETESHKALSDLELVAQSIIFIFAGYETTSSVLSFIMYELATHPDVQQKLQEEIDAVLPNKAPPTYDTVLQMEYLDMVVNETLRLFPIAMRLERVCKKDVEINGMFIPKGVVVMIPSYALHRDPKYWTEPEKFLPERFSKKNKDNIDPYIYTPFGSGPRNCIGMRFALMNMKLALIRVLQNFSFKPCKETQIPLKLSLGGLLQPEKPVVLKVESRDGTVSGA
Summary of the method: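 CYP3A4 activity: Luciferin-PPXE O-dealkylation, 25uM substrate, 200mM KPO4, RT throughout. Read-out is luciferase luminescence; higher values reflect activation.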

[18] = qHTS Assay for Identification of Small Molecule Agonists for Hypoxia Response Element Signaling Pathway (AID 914; active = well fitted activation curve with a large enough effect in the signal ratio, with a control signal flat, not every such curve was filed as active; the % refers to the signal ratio; note: % of control where 0% means no effect); conditions: ME-180 (cervical carcinoma) HRE-bla reporter, beta-lactamase ratio, CoCl2, 17 h; activation: stronger effect = higher value
Summary of the method: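 A beta-lactamase reporter under hypoxia response element control in ME-180 cells served as the system. Compound titrations plus EC50 CoCl2 ran 17 h at 37 degrees Celsius; AC50 values were fitted from %Activity.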

[19] = measured here: cell count channel max response
[20] = measured here: lipid channel max response

Question: Which results are given for `COc1cccc(Cn2c(=O)c(C)nc3cnc(N4CCN(C)CC4)nc32)c1`?
Answer: Potency [1]: > 11.4 µM (inactive); activity change, negative = inhibition [2]: -0.444% (inactive); activity change, negative = inhibition [3]: 5.99% (inactive); activity, negative = inhibition [4]: -11.6% (inactive); Potency [5]: > 9.22 µM (inactive); Potency [6]: > 46 µM (inactive); outcome [7]: inactive; Potency [8]: inactive; activity change, negative = inhibition [9]: -3.34% (inactive); max response [9, 19]: 13.5%; max response [9, 20]: 7.13%; Potency [10]: inactive; Potency [11]: inactive; Potency [12]: inactive; Potency [13]: inactive; Potency [14]: inactive; Potency [15]: inactive

Question: Which Potency [14] does the source give for `OC[C@H]1NC[C@H](O)[C@@H](O)[C@@H]1O` here?
Answer: inactive

Question: And the Potency [15]?
Answer: inactive

Question: For `CN1CCN(c2nc(-c3ccccc3C(F)(F)F)nc3ccccc23)CC1`, which Potency [1] is on record?
Answer: > 11.4 µM (inactive)

Question: And the activity change, negative = inhibition [2]?
Answer: -3.47% (inactive)

Question: And the Potency [16]?
Answer: 10 µM (active)

Question: And the activity change, negative = inhibition [3]?
Answer: -6.69% (inactive)

Question: What about the activity, negative = inhibition [4] of the same compound?
Answer: -4.43% (inactive)

Question: What about the Potency [6] of the same compound?
Answer: > 46 µM (inactive)

Question: And the outcome [7]?
Answer: inactive

Question: And the Potency [8]?
Answer: inactive

Question: And the Potency [17]?
Answer: inactive

Question: And the activation [18]?
Answer: -4.44% (inactive)

Question: And the Potency [10]?
Answer: inactive

Question: What about the Potency [11] of the same compound?
Answer: inactive

Question: What about the Potency [12] of the same compound?
Answer: inactive

Question: What about the Potency [13] of the same compound?
Answer: inactive

Question: And the Potency [14]?
Answer: inactive

Question: And the Potency [15]?
Answer: 14.1 µM (active)

Question: With `COc1ccc(NC(=O)N2CCC3(CC2)CCN(S(=O)(=O)c2ccccc2)CC3)cc1` as the compound, how does the Potency [1] read?
Answer: > 11.4 µM (inactive)

Question: What about the activity change, negative = inhibition [2] of the same compound?
Answer: -24% (inactive)

Question: What about the Potency [16] of the same compound?
Answer: 31.6 µM (active)

Question: And the activity change, negative = inhibition [3]?
Answer: -21.7% (inactive)

Question: What about the activity, negative = inhibition [4] of the same compound?
Answer: -16.7% (inactive)

Question: And the Potency [6]?
Answer: > 46 µM (inactive)

Question: And the outcome [7]?
Answer: inactive

Question: What about the Potency [8] of the same compound?
Answer: inactive

Question: What about the Potency [17] of the same compound?
Answer: inactive

Question: What about the activity change, negative = inhibition [9] of the same compound?
Answer: 2.68% (inactive)

Question: What about the max response [9, 19] of the same compound?
Answer: 2.58%

Question: What about the max response [9, 20] of the same compound?
Answer: 8.36%

Question: What about the Potency [14] of the same compound?
Answer: inactive

Question: And the Potency [15]?
Answer: inactive

Question: Which Potency [14] does the source give for `CC(=O)N[C@H]1C(O[C@@H]2O[C@H](C[C@@H](O)[C@H]3O[C@@H](N4CCC(=O)NC4=O)[C@H](O)[C@@H]3O)[C@H](O)[C@H](O)[C@H]2NC(=O)/C=C/CCCCCCCCCCC(C)C)OC(CO)[C@@H](O)[C@@H]1O` (some centres not stated) here?
Answer: 35.5 µM (active)

Question: And the Potency [15]?
Answer: 0.562 µM (active)

Question: For `O=c1c(-c2ccc(F)cc2)nc2cnc(N3CCNCC3)nc2n1-c1ccccc1`, which Potency [1] is on record?
Answer: > 11.4 µM (inactive)

Question: And the Potency [16]?
Answer: 10 µM (active)

Question: And the Potency [6]?
Answer: > 46 µM (inactive)

Question: What about the Potency [8] of the same compound?
Answer: inactive

Question: And the Potency [17]?
Answer: inactive

Question: And the activity change, negative = inhibition [9]?
Answer: 6.93% (inactive)

Question: And the max response [9, 19]?
Answer: 19.9%

Question: And the max response [9, 20]?
Answer: 25.6%

Question: What about the Potency [10] of the same compound?
Answer: inactive

Question: What about the Potency [11] of the same compound?
Answer: inactive

Question: And the Potency [12]?
Answer: inactive

Question: And the Potency [13]?
Answer: inactive

Question: And the Potency [14]?
Answer: inactive

Question: What about the Potency [15] of the same compound?
Answer: inactive

Question: For `COc1cccc(CN2CCN(C(=O)c3ccc(-c4ccccc4)cc3)CC2)c1OC`, which Potency [14] is on record?
Answer: inactive

Question: With `O=C(Nc1ncccn1)c1ccc([N+](=O)[O-])o1` as the compound, how does the Potency [14] read?
Answer: inactive

Question: Which Potency [14] does the source give for `Cc1ccc(-n2c(C)cc(/C=N/NC(=O)c3ccncc3)c2C)cc1C` here?
Answer: inactive

Question: And the Potency [15]?
Answer: inactive

Question: What does the source list for `c1cncc(-c2nc(N3CCNCC3)c3ccccc3n2)c1`?
Answer: Potency [1]: > 11.4 µM (inactive); activity change, negative = inhibition [2]: 8.36% (inactive); Potency [16]: 2.51 µM (active); activity change, negative = inhibition [3]: 7.65% (inactive); activity, negative = inhibition [4]: 4.77% (inactive); Potency [5]: > 46 µM (inactive); Potency [6]: > 46 µM (inactive); outcome [7]: inactive; Potency [8]: inactive; Potency [17]: inactive; Potency [13]: inactive; Potency [14]: inactive; Potency [15]: 22.4 µM (active)
